# PubChem BioAssay (EPA / NIEHS)
# “And” between values parts separate entries of the source, which are not always exact repeats. Equal entries are not always repeated. The source made the active and inactive calls. Rule for the calls: active = hit-call score of the fitted dose curve at least 0.9, where 1 is the maximum; inactive = score below 0.9.
# How the values were obtained:
# Settings in all cases: mRNA level, 48 h; actives raise or lower the signal
# [1] = read-out: Cyclin Dependent Kinase Inhibitor 1A (CDKN1A), CDKN1A (gene 1026); test: LTEA_HepaRG_CDKN1A: Life Technologies and Expression Analysis (LTEA) Assay for Cyclin Dependent Kinase Inhibitor 1A (CDKN1A) using HepaRG (AID 2283450)
# Method in brief: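 Expression quantified by Fluidigm qRT-PCR with ACTB, GAPDH and POLR2A normalization, fitted bidirectionally against 0.5% DMSO. Cells: HepaRG, plated 48 h then treated 48 h in serum-free induction medium, top concentration 100 uM with half-log dilutions.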
# [2] = read-out: Cyclin D1 (CCND1), CCND1 (gene 595); test: LTEA_HepaRG_CCND1: Life Technologies and Expression Analysis (LTEA) Assay for Cyclin D1 (CCND1) using HepaRG (AID 2283451);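 for AC50: differentiated human HepaRG liver cells in serum-free induction medium; TaqMan qRT-PCR transcript level normalised to ACTB GAPDH and POLR2A housekeeping genes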
# Method in brief: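 Expression of CCND1 was quantified by qRT-PCR on Fluidigm arrays using ACTB, GAPDH and POLR2A as reference genes. HepaRG cultures, plated 48 h beforehand, were dosed for 48 h at up to 100 uM (half-log, 8 points) in 0.5% DMSO.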
# [3] = read-out: catalase (CAT), CAT (gene 847); test: LTEA_HepaRG_CAT: Life Technologies and Expression Analysis (LTEA) Assay for catalase (CAT) using HepaRG (AID 2283452);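 for AC50: TaqMan qRT-PCR signal normalized to ACTB GAPDH and POLR2A housekeeping genes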
# Method in brief: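 Differentiated HepaRG cells in serum-free induction medium were dosed 48 h in duplicate, eight half-log concentrations from 100 uM in 0.5% DMSO. Transcript measured by TaqMan qRT-PCR, normalised to ACTB/GAPDH/POLR2A, fitted bidirectionally against DMSO.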
# [4] = read-out: flavin-containing dimethylaniline monooxygenases 3 (FMO3), FMO3 (gene 2328); test: LTEA_HepaRG_FMO3: Life Technologies and Expression Analysis (LTEA) Assay for flavin-containing dimethylaniline monooxygenases 3 (FMO3) using HepaRG (AID 2283453);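 for AC50: differentiated human HepaRG liver cells in serum-free induction medium; FMO3 transcript by TaqMan qRT-PCR normalized to ACTB GAPDH and POLR2A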
# Method in brief: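 Eight-point concentration-response in serum-free HepaRG cultures (top 100 uM, 0.5% DMSO, 48 h). Read-out: FMO3 mRNA level normalized to three endogenous control genes, fitted bidirectionally versus vehicle.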
# [5] = read-out: Cytochrome P450 (CYP1A1), CYP1A1 (gene 1543); test: LTEA_HepaRG_CYP1A1: Life Technologies and Expression Analysis (LTEA) Assay for Cytochrome P450 (CYP1A1) using HepaRG (AID 2283454)
# Method in brief: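 CYP1A1 transcript levels measured by Fluidigm qRT-PCR against three housekeeping genes, 48 h after chemical dosing of human HepaRG cells (highest concentration 100 uM, half-log steps, 0.5% DMSO vehicle). Gain or loss of signal fitted relative to DMSO.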
# [6] = read-out: CFLAR gene, CFLAR (gene 8837); test: LTEA_HepaRG_CFLAR: Life Technologies and Expression Analysis (LTEA) Assay for CFLAR gene using HepaRG (AID 2283455)
# Method in brief: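 Gain- or loss-of-signal changes in CFLAR transcript were fitted bidirectionally relative to 0.5% DMSO. Cells (HepaRG, duplicate wells) were dosed for 48 h across eight half-log concentrations topping at 100 uM; quantitation by TaqMan qRT-PCR.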
# [7] = read-out: Forkhead box O1 (FOXO1), FOXO1 (gene 2308); test: LTEA_HepaRG_FOXO1: Life Technologies and Expression Analysis (LTEA) Assay for Forkhead box O1 (FOXO1) using HepaRG (AID 2283456)
# Method in brief: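 Using one lot of HepaRG hepatic cells kept in 0.5% DMSO, the team applied test chemicals in duplicate, half-log dilutions from 100 uM, for 48 h. Expression, normalised to ACTB/GAPDH/POLR2A, was compared with vehicle in either direction.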
# [8] = read-out: growth arrest and DNA damage 45 (GADD45A), GADD45A (gene 1647); test: LTEA_HepaRG_GADD45A: Life Technologies and Expression Analysis (LTEA) Assay for growth arrest and DNA damage 45 (GADD45A) using HepaRG (AID 2283458)
# Method in brief: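 HepaRG, 48 h exposure, 8 conc. (top 100 uM, half-log steps), 0.5% DMSO vehicle, duplicates. Read-out: qRT-PCR mRNA level, housekeeping-normalized (ACTB/GAPDH/POLR2A). Curves fit bidirectionally vs DMSO baseline.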
# [9] = read-out: Forkhead box O3 (FOXO3), FOXO3 (gene 2309); test: LTEA_HepaRG_FOXO3: Life Technologies and Expression Analysis (LTEA) Assay for Forkhead box O3 (FOXO3) using HepaRG (AID 2283459)
# Method in brief: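 Gene-expression endpoint: FOXO3 transcript level by qRT-PCR in HepaRG cultures treated 48 h with chemicals up to 100 uM (half-log, 0.5% DMSO vehicle).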
structure (smiles),measurement,setting,value
O=C(O)CCCOc1ccc(Cl)cc1Cl,outcome,[1],inactive
same,outcome,[2],inactive
same,outcome,[3],inactive
same,outcome,[4],inactive
same,AC50,[5],50.8 µM (active)
same,outcome,[6],inactive
same,outcome,[7],inactive
same,outcome,[8],inactive
COP(=S)(OC)Oc1ccc(SC)c(C)c1,outcome,[1],inactive
same,outcome,[2],inactive
same,outcome,[3],inactive
same,outcome,[4],inactive
same,AC50,[5],28.8 µM (active)
same,outcome,[6],inactive
same,outcome,[7],inactive
same,outcome,[8],inactive
CC(C)N(C(=O)COc1nnc(C(F)(F)F)s1)c1ccc(F)cc1,outcome,[1],inactive
same,outcome,[2],inactive
same,AC50,[4],40.7 µM (active)
same,AC50,[5],50 µM (active)
same,outcome,[6],inactive
same,outcome,[7],inactive
same,outcome,[8],inactive
CC(C)(C)C(O)C(Oc1ccc(Cl)cc1)n1cncn1 (centres undefined),outcome,[1],inactive
same,outcome,[2],inactive
same,outcome,[3],inactive
same,outcome,[4],inactive
same,AC50,[5],23.1 µM (active) and 18.4 µM (active) and 22 µM (active)
same,outcome,[6],inactive
same,outcome,[7],inactive
same,outcome,[8],inactive
same,outcome,[9],inactive
CC1(c2ccc(Oc3ccccc3)cc2)OC(=O)N(Nc2ccccc2)C1=O (centres undefined),AC50,[1],9.7 µM (active)
same,outcome,[2],inactive
same,AC50,[3],12.7 µM (active)
same,AC50,[4],24.4 µM (active)
same,AC50,[5],14.1 µM (active)
same,outcome,[6],inactive
same,AC50,[7],50.2 µM (active)
same,AC50,[8],13 µM (active)
same,AC50,[9],4.78 µM (active)
CC(C)OC(=O)Nc1cccc(Cl)c1,outcome,[1],inactive
same,outcome,[2],inactive
same,outcome,[3],inactive
same,outcome,[4],inactive
same,AC50,[5],50 µM (active)
same,outcome,[6],inactive
same,outcome,[7],inactive
same,AC50,[8],50 µM (active)
CCC(C)(NC(=O)c1cc(Cl)c(C)c(Cl)c1)C(=O)CCl (centres undefined),outcome,[1],inactive
same,AC50,[2],77.8 µM (active)
same,AC50,[3],71 µM (active)
same,AC50,[4],80.2 µM (active)
same,AC50,[5],50.2 µM (active)
same,AC50,[6],86.5 µM (active)
same,outcome,[7],inactive
same,AC50,[8],89.8 µM (active)
CNC(=O)Oc1cccc(N=CN(C)C)c1,outcome,[1],inactive
same,outcome,[2],inactive
same,outcome,[3],inactive
same,outcome,[4],inactive
same,AC50,[5],50.2 µM (active)
same,outcome,[6],inactive
same,outcome,[7],inactive
same,outcome,[8],inactive
N#Cc1c(Cl)c(Cl)c(Cl)c(C#N)c1Cl,outcome,[1],inactive
same,AC50,[2],13.5 µM (active)
same,AC50,[3],65.7 µM (active)
same,AC50,[4],36.6 µM (active)
same,AC50,[5],23.1 µM (active)
same,AC50,[6],50 µM (active)
same,AC50,[7],21.2 µM (active)
same,outcome,[8],inactive
same,AC50,[9],15.2 µM (active)
O=C(O)COc1ccc(Cl)cc1Cl,outcome,[1],inactive
same,outcome,[2],inactive
same,outcome,[3],inactive
same,outcome,[4],inactive
same,AC50,[5],43.4 µM (active)
same,outcome,[6],inactive
same,outcome,[7],inactive
same,outcome,[8],inactive
COP(=S)(OC)Oc1ccc([N+](=O)[O-])cc1,outcome,[1],inactive
same,outcome,[2],inactive
same,outcome,[3],inactive
same,outcome,[4],inactive
same,AC50,[5],44.2 µM (active)
same,outcome,[6],inactive
same,outcome,[7],inactive
same,outcome,[8],inactive
Cc1[nH]c(=O)n(C(C)(C)C)c(=O)c1Cl,outcome,[1],inactive
same,outcome,[2],inactive
same,outcome,[3],inactive
same,outcome,[4],inactive
same,AC50,[5],24.1 µM (active)
same,outcome,[6],inactive
same,outcome,[7],inactive
same,outcome,[8],inactive
CCOC1Oc2ccc(OS(C)(=O)=O)cc2C1(C)C (centres undefined),AC50,[1],87.1 µM (active)
same,AC50,[2],76.1 µM (active)
same,AC50,[3],74.1 µM (active)
same,AC50,[4],78.3 µM (active)
same,AC50,[5],50 µM (active)
same,outcome,[6],inactive
same,AC50,[7],50 µM (active)
same,AC50,[8],89.7 µM (active)
CNC(=O)/C=C(\C)OP(=O)(OC)OC,outcome,[1],inactive
same,outcome,[2],inactive
same,outcome,[3],inactive
same,outcome,[4],inactive
same,outcome,[5],inactive
same,outcome,[6],inactive
same,outcome,[7],inactive
same,outcome,[8],inactive
same,outcome,[9],inactive
CN1CSC(=S)N(C)C1,outcome,[1],inactive
same,outcome,[2],inactive
same,outcome,[3],inactive
same,outcome,[4],inactive
same,AC50,[5],28.4 µM (active)
same,outcome,[6],inactive
same,outcome,[7],inactive
same,outcome,[8],inactive
CC[C@H](C)[C@H]1O[C@]2(C=C[C@@H]1C)C[C@@H]1C[C@@H](C/C=C(\C)[C@@H](O[C@H]3C[C@H](OC)[C@@H](O[C@H]4C[C@H](OC)[C@@H](O)[C@H](C)O4)[C@H](C)O3)[C@@H](C)/C=C/C=C3\CO[C@@H]4[C@H](O)C(C)=C[C@@H](C(=O)O1)[C@]34O)O2 (tested in a mixture with another compound),AC50,[1],7.59 µM (active)
same,outcome,[2],inactive
same,AC50,[3],10.5 µM (active)
same,AC50,[4],14 µM (active)
same,AC50,[5],0.361 µM (active)
same,AC50,[6],30.2 µM (active)
same,AC50,[7],17.5 µM (active)
same,outcome,[8],inactive
O=C(Nc1ccccc1)Nc1cnns1,outcome,[1],inactive
same,AC50,[2],74.7 µM (active)
same,AC50,[3],50 µM (active)
same,AC50,[4],73.5 µM (active)
same,AC50,[5],73.6 µM (active)
same,outcome,[6],inactive
same,outcome,[7],inactive
same,outcome,[8],inactive
CNC(=O)Oc1ccccc1OC(C)C,outcome,[1],inactive
same,outcome,[2],inactive
same,outcome,[3],inactive
same,outcome,[4],inactive
same,outcome,[5],inactive
same,outcome,[6],inactive
same,outcome,[7],inactive
same,outcome,[8],inactive
same,outcome,[9],inactive
CCOCN(C(=O)CCl)c1c(C)cccc1CC,outcome,[1],inactive
same,outcome,[2],inactive
same,AC50,[3],80 µM (active)
same,AC50,[4],78.7 µM (active)
same,AC50,[5],50 µM (active)
same,outcome,[6],inactive
same,outcome,[7],inactive
same,outcome,[8],inactive
same,outcome,[9],inactive
N#CN,outcome,[1],inactive
same,outcome,[2],inactive
same,outcome,[3],inactive
same,outcome,[4],inactive
same,outcome,[5],inactive
same,outcome,[6],inactive
same,outcome,[7],inactive
same,outcome,[8],inactive
ClC1C(Cl)C(Cl)C(Cl)C(Cl)C1Cl (centres undefined),outcome,[1],inactive
same,outcome,[2],inactive
same,outcome,[3],inactive
same,outcome,[4],inactive
same,AC50,[5],27.3 µM (active) and 19.9 µM (active)
same,outcome,[6],inactive
same,outcome,[7],inactive
same,outcome,[8],inactive
Clc1ccccc1-c1nnc(-c2ccccc2Cl)nn1,outcome,[1],inactive
same,outcome,[2],inactive
same,outcome,[3],inactive
same,outcome,[4],inactive
same,AC50,[5],12.8 µM (active)
same,outcome,[6],inactive
same,outcome,[7],inactive
same,outcome,[8],inactive
OCCOc1ccccc1,outcome,[1],inactive
same,outcome,[2],inactive
same,outcome,[3],inactive
same,outcome,[4],inactive
same,AC50,[5],35.1 µM (active)
same,outcome,[6],inactive
same,outcome,[7],inactive
same,outcome,[8],inactive
